Data on 108 sequences can be found in PubChem BioAssay AID1347426 (Functional Genomics Laboratory (NCATS/FGL), 2020).

Screen size: about 31,000 sequences; about 1,400 (4.5%) were called active. This is one part of a sample in which actives are shown more often than they occur. Unmarked numbers belong to inactive results.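 Rule for the calls: active = median seed-adjusted z-score above 1 or below -1; inactive = the rest.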

The experiment in a line: Novel Modifiers of Survival Motor Neuron (SMN) Protein: Gene Identification via Genome-wide siRNA Screen.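 Note: luminescence tracks full-length SMN protein made from the SMN2 reporter.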 The settings on record: HEK293T SMN2-luciferase reporter, siRNA knockdown, 72 h; actives lie on both sides. In outline: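 siRNA screen, 10418 genes ×3 siRNAs; 1 pmol/well, lipid reverse transfection into HEK293T SMN2-luc reporter line. 72 h, 37 °C, 5% CO2; ONE-Glo readout. Data: neg-ctrl normalized, log10, MAD; hit = MAD >1.0 or < -1.0.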
Take GACCUAUCCUUGCACCAGATT against ECT2: the median seed-adjusted z-score was 0.04. For AGAGCAAAACAGUCCGAUATT against PCDH8, the median seed-adjusted z-score is -1.03 (active).

CCCAUUCCCUGUGCUCCAATT against CARD10: the median seed-adjusted z-score is -0.929. For GAGGAAUUGUUGAUAAAGATT against MAGI2 the value was -0.23.

Regarding GAUGGAUUCUUGUUCCGUUTT against KCTD16, the median seed-adjusted z-score was 0.00219. The value for AGUCAGCUCCGAUACUUCATT against CAPN10 was 0.364; that for AGACCAUCGCAGAGACAGATT against SLC31A2 was 0.401; that for ACAAGCACCUAGACCAUGATT against ANGPTL4 was 1.37 (active).

In the case of GGGCAAAGCGAAACGCAAATT against ZNF536, the median seed-adjusted z-score is -0.295. For CACCAGCUAUGAACGAGAATT against THOC2 the value was -1.22 (active); for CCAAGAAACUGCGAGACAATT against CNGA2, -0.0447; for GCACUGUCUUUGUAUCUGATT against SFXN2, 0.365. The value for GAGAGUAUCGAAACCGUUUTT against GNPTAB was 0.296. The value for CGAGAAAGAAUUCCACUUUTT against HOXC5 was 0.507. For the sequence GAACAGGCGUGCCAAGUCUTT against MIXL1, the median seed-adjusted z-score is -0.204. For CGACAAUUCUUCUAGACAATT against TTC3 the value was -1.17 (active); for GGUUUGUGGUGGAAGAUUATT against PLCD3, 0.228. The value for GAGUGUAUGUGAUCAUCGATT against PRKCE was 0.568; that for CCUCGAUUCUUAAAGACGATT against RELN was 0.207.

Take GGCAGUACAUGUACGAUGATT against AGXT2L2: the median seed-adjusted z-score was -0.0495. For GUACCCAAGUAACAACUGUTT against CXCL11 the value was -0.135. The value for GGUACAUCGCGAUAUCAAATT against YSK4 was -0.181; that for GGGAAGCUAUGCGAAAUUATT against RBPJ was -0.452; that for CCCUAGAUAUGGACGAUGATT against UTP3 was -1.08 (active).

GCUUCCCGAUUAACUGAAATT against MECP2: the median seed-adjusted z-score was -0.332. The value for GAAAGUGCUCGGUGCCUUUTT against HBB was -0.151; that for GGAACUUCCUGAGAACAUUTT against MAP3K8 was -0.533; that for CGAUUAUUGUGAGCCUAAUTT against JAG1 was -0.32. For CUACCACGCAGUCAACCUUTT against LTB4R2 the value was -0.26; for CAGAUGAAAUACUACUUCUTT against ARD1A, -1.05 (active); for CAGAAUAAAUCACACCCUATT against INSL3, -0.037. As for CCUGAAUCCUUAGACUUAATT against PROX1, the median seed-adjusted z-score was -0.372. The value for GUGUGAUUCUUGGAGCAAATT against PLD2 was -0.743; that for CAGCAGAGCCGAUCCAAGATT against GPR37L1 was -0.0348; that for CGAGGACACUCAAACGGAUTT against TAF7L was -0.14. The value for GCUUUAGAAUACAUACCAATT against IFIT2 was -0.0205; that for CAACUUCACUCAGAACCCATT against MARCO was 0.137.

For GUUAUGCCUUUAUUAAUUUTT against SF3B4, the median seed-adjusted z-score is -2.56 (active). For GAUGAUUCAGGUAAAAUAATT against CETN3 the value was -0.0815; for CCGGGAAAUUGAUUAUGCATT against SIN3B, 0.509; for CGGCUGGGUCUGUACCAAATT against TLX2, -0.182. For CCAUUGUUCCAGACUUCUUTT against CMBL the value was 0; for CCUUCUGUAGGAUGCAUUUTT against LY6G5B, -1.29 (active). For CGUGUACAAGGCUCUAACATT against EPN3 the value was 0.184; for CCAAGCCUCUUUCCUACAATT against GPR52, -1.17 (active); for GCACAACUGUAGAGACAGATT against CIDEC, 0.189. For the sequence CAGUCUUCAUUGCUACUAATT against NFE2L2, the median seed-adjusted z-score was -0.596. Turning to CCAUUAUUGCUGCCCGGAATT against PGM5, the median seed-adjusted z-score was -0.0543. For the sequence CCCUGUCUAUAAUUUCUUUTT against DGCR8, the median seed-adjusted z-score was -0.266. For CCUUGCAACAUGUUCGUGATT against KRIT1 the value was -0.447; for GCAAUAGUCAGGAGCGAUATT against PPP1R10, 1.41 (active); for GGUUGCUAUAUGUUCCGAATT against MLL, 0.227. The value for AGAUGUUCUUAAGACCAAATT against PACSIN2 was 0.73; that for CAAACUUAAAGGUCAGAAATT against WHSC1 was 1.17 (active).

As for ACAUCGCCCUUAUUGCUAUTT against FOXS1, the median seed-adjusted z-score is 0. For GGAAUUGUGGUGUUAGUAATT against POLN the value was -0.129. The value for CACUUGCACAGAUACCCUUTT against COLEC12 was -1.04 (active).

For the sequence CAGUCACUGCACUACAGAATT against ATF7, the median seed-adjusted z-score was 0.903. Regarding GGAUCUCACAGGUUCCGUUTT against LARS2, the median seed-adjusted z-score is 0.25. As to AGAUCUAUGAGAUUGAACATT against PRKAG3, the median seed-adjusted z-score is -1.03 (active). For GAAACAAACUUAUAGUGAUTT against WBP5 the value was 0.452. The value for GGAUGCGUUUUCUGACAAATT against GPR149 was -0.186; that for AUUUAUUUGUUGAGGUUAUTT against PIM3 was -1.01 (active).

Turning to GGGCGAGUAUUAUGACUAUTT against MYO15A, the median seed-adjusted z-score is 0.0508. Take GGUGAAUGCUGAUGACUCUTT against CLDN16: the median seed-adjusted z-score was -0.868. Regarding GCAUCUUUUGGAGAUCGAATT against TC2N, the median seed-adjusted z-score was 0.461.

Regarding CUACUGGAGCAACACUGUATT against NDUFA4, the median seed-adjusted z-score was 0. For GCCUAUCCUAGAACCAUCATT against KLK14 the value was -0.0998; for CAAGCAUAUUAAUGAGGUUTT against DYRK1A, -1.3 (active); for GGCAGUGUUUAUUUACUAUTT against RHBDL2, 0.0701.

Turning to GACUUUCAGUUCUUACGAUTT against CCNB3, the median seed-adjusted z-score was 0. As to UAAUAAAGCGGAUUCUAGATT against THAP7, the median seed-adjusted z-score is -0.0317. For CCUUAAGAGGGAUGAUAAATT against SAFB the value was -0.954. For GGCCGUUACUUACCAGAGUTT against UROD the value was 1.11 (active); for GCUCGGCAUCUGUUGGUUATT against SIRT3, -0.341.

In the case of UCUUCUCCCUGAUAAAGUATT against SLC6A13, the median seed-adjusted z-score was 0.267.

For GAGAGACCCUCGUCCUUUATT against CYP20A1, the median seed-adjusted z-score was -0.796. The value for GAUUACUGGUGCGAUGUUATT against L3MBTL4 was -0.189; that for GCUCCCAUCAUGUACGUUUTT against GPR155 was 0.0681; that for AGAGCACCAGAAGACACAATT against GJC3 was -0.137. For CCCAAUCAAGUGUUACAAATT against JMJD1C the value was 0.0338; for AGUUCAUGCAAGAUCCAAUTT against BAT1, -1.49 (active).

Consider CUACAAAUCCCUUACCAAUTT against TRDMT1, for which the median seed-adjusted z-score was 0. The value for CAUUGUCUAUCAUCGCAAATT against NEB was 0.0485.

GAAAUGACCUUAUUAGUCATT against RYK: the median seed-adjusted z-score is -0.446. For the sequence GCAGCGUAGUUUUUGCGGATT against DOCK2, the median seed-adjusted z-score is 0.151.

As to CAGGCUUUGUUAGACGUAATT against ZNF157, the median seed-adjusted z-score was 0.137. The value for GCGGGAGCAUUAUCUCAAATT against ZNF341 was 0.356; that for CAACAGAAUAUGCCGUAUATT against SNRPA1 was -2.71 (active); that for GCAAUUUGCUGUUGCCGAATT against RHBDD1 was 0.00277. The value for GAAACAUCUGGUGCUAUUATT against KREMEN2 was -0.0883; that for GACUAGCUGCUGAUAAGAATT against CKAP5 was -1.87 (active). On to GACUACGACUGGUUCUUCATT against CSGLCA-T, for which the median seed-adjusted z-score was 0.146. Turning to GCUUUCUAUCGAUCCUCAATT against ZNF681, the median seed-adjusted z-score is 0.271. The value for GCAAUUCCCAAGAUCCUUATT against LAMB1 was 1.07 (active).

In the case of GGACAUUUGCAUACUCCUATT against PPP1R14D, the median seed-adjusted z-score was 0. The value for ACAUGAAGGUGAAUCCUGUTT against COX4I2 was -0.0202; that for AGCCUAUGGUCGGAACGAATT against APOBEC3F was -0.315; that for GGGCUGCAAGUGGAAUUCATT against NR1H3 was 0.426. For CAUUCAUCAUCCACCCAGATT against MUPCDH the value was -0.329. The value for CCUCAAUACUCCGCAAAUATT against NMNAT2 was -1.58 (active); that for GUGUGGAUCUGUGGACUCATT against CRB2 was 0. Regarding CAGGAUCUGUUCAACCAAATT against VWA2, the median seed-adjusted z-score was 0.584. Regarding GCUCAUUCCUUUUCGAGCATT against PEG3, the median seed-adjusted z-score was 0.5. For CCAGGACAUUCGAAAGCGATT against TRAF4 the value was -1.16 (active). For CAGAUGUGGUGAUGCGUGATT against DMBX1 the value was -0.207; for CCAGUUUCAUUAUACAUCATT against ZNF211, -0.173; for GGCACAUGGUUAACCUGGATT against GPX4, -1.18 (active).
